Dicer processing – inhibitors of human Dicer processing of pre-microRNA | Q9UPY3 | cat-ELCCA pre-miR-21 Dicer processing, chemiluminescence; hits give high values | z-score at 25 µM | hit rate 6% among 47,000; in the data active means z-score above about 3, passing the limit was not always enough;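 further: plate controls were vehicle for no effect and no enzyme for full effect; higher signal means more uncleaved substrate so more Dicer inhibition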
* = called active by the depositor. Shown is part of a subset that was picked to be rich in hits.

SMILES	Dicer processing
CCCc1nnc2n1C(C)(C)Cc1ccccc1-2	1.1
O=C(NCc1cccs1)c1cnn2c1NC(c1ccc(Br)cc1)CC2C(F)(F)F (stereo unspecified)	5.7*
CC(=O)c1sc2ccc(C)cc2c1C	0.42
CC[n+]1c(/C=C/Nc2ccccc2)sc2c(C)c(C)sc21	2.4
CCc1ccc(CN2CCN(C3CCCCC3)CC2)cc1	2.5
CCNC(=O)N(C)c1nncnc1C(=O)NC	4.5*
Nc1cc(=O)[nH]c2nnc(SCc3ccccc3Cl)n12	2.5
Cc1cc(C)nc(SCC(=O)c2ccccc2)n1	-0.31
CS(=O)c1ccc(Oc2ccc(C(F)(F)F)cc2[N+](=O)[O-])cc1 (stereo unspecified)	0.25
CCOC(=O)c1c(OC)cccc1OC	-0.77
O=S(=O)(CS(=O)(=O)Oc1cccc(Br)c1)Oc1cccc(Br)c1	0.33
COc1ccccc1-c1nc(SCC(=O)c2ccccc2)n[nH]1	0.59
CCc1ccc(C(=O)/C=C/SC(=NC#N)SC)cc1	0.17
OC1(C(F)(F)F)CC(/C=C/c2ccc3c(c2)OCO3)=NN1 (stereo unspecified)	-0.2
COc1c(Cl)cccc1-c1cn2ccccc2n1	-1.6
CC1=C(C#N)C(c2ccc(C(F)(F)F)cc2Cl)C2=C(CCCC2=O)N1 (stereo unspecified)	-1.6
Cc1cc(C)c2c(=O)[nH]c(SCC(=O)c3ccc(O)c(O)c3)nc2n1	3.7*
COc1ccc(-c2cn3cccc(C)c3n2)cc1	0.29
O=C(O)CSCC(=O)Nc1ccc(C(F)(F)F)cn1	-1.2
COc1ccc(C(=O)Oc2cccc3cccnc23)cc1OC	2.1
O=C(O)c1ccc(N2C(=O)CC(N3CCN(Cc4ccc5c(c4)OCO5)CC3)C2=O)cc1 (stereo unspecified)	1.2
O=c1[nH]n(CCO)c(=O)c2ccccc12	0.19
O=C1c2cccc3cccc(c23)C(=O)N1Nc1ccccc1	0.66
CCOC(=O)c1nn(-c2ccccc2)c(=O)c2c(N)c(C#N)ccc12	-3.2
CC(C)Sc1nnnn1-c1ccccc1	4.9*
SMILES	Dicer processing
CC1=C(C(=O)Nc2ccccc2)S(=O)CCO1 (stereo unspecified)	3.3*
COC(=O)C1SC/C(=N\O)C1C(=O)OC (stereo unspecified)	-3.3
COc1cc(C(=O)c2cc(Cl)ccc2N)ccc1O	3.8*
O=C1Sc2ccc(S(=O)(=O)Nc3cccc(Cl)c3)c3cccc1c23	2.4
N#Cc1cc(Cl)c(NC(=O)C(F)(F)F)c(Cl)c1	-0.94
COc1ccc(-n2c(CCC(=O)O)ccc2-c2cccs2)cc1	1.3
COc1ccc(C2/C(=C(\O)c3ccc(F)cc3)C(=O)C(=O)N2c2nnc(C)s2)cc1OC (stereo unspecified)	1.7
O=C(Nc1ccc(Cl)cc1)Nc1ncc(C(F)(F)F)cc1Cl	0.65
CCOC(=O)C1=C(C)Nc2nnnn2C1c1cc(Br)ccc1OC (stereo unspecified)	47*
CN1C(=O)c2cccc3cc([N+](=O)[O-])cc(c23)C1=O	0.58
COc1ccc(C2CC(c3ccc(Cl)cc3)Nc3nc(N)nn32)cc1OC (stereo unspecified)	-1.2
Cc1cccc(Cn2c(CCCO)nc3ccccc32)c1	-0.37
Cc1cccc(N2C(=O)CC(n3ccnc3)C2=O)c1C (stereo unspecified)	3.5*
CC(Oc1ccc(Cl)cc1Cl)C(=O)NNC(=S)Nc1ccccc1 (stereo unspecified)	0.74
O=C(OCC1CC1)c1cnc(Sc2ccccn2)nc1C(F)(F)F	-1.6
FC(F)(F)c1nnc(Nc2cccnc2)s1	0.07
Oc1ccccc1C1=Nc2ccccc2N=C(C(F)(F)F)C1	2.6
CCOC(=O)c1ccc(-n2nc(C(C)(C)C)cc2C(C)(C)C)cc1	-0.55
CC(C)(C)N1CN=C(SCc2ccc(Cl)cc2)NC1	-0.24
CSC(=NC(=O)c1c(Cl)cccc1Cl)N1CCSCC1	-0.23
Cc1noc(/C=C/c2cc(C)n(-c3ccc(C(=O)O)cc3)c2C)c1[N+](=O)[O-]	1.4
Cc1[nH]nc2c1C(c1cccc(Br)c1)C(C#N)=C(N)O2 (stereo unspecified)	-2.5
CCOC(=O)c1c(C)oc2ccc(OCc3ccc(F)cc3)cc12	0.96
COc1cccc(NC(=S)NC2CCCCCCCCCCC2)c1	-0.15
Cc1ccc(OCCn2c(SCCO)nc3ccccc32)cc1	0.65
CCCCOC(=O)C1=C(C)NC2=C(C(=O)CCC2)C1c1cc2c(cc1Br)OCO2 (stereo unspecified)	0.09
COC(=O)c1ccc(C2C(C(=O)OCc3ccc(OC)cc3)=C(C)NC3=C2C(=O)CC(C)(C)C3)cc1 (stereo unspecified)	0.18
Cc1nn2c(C(F)(F)F)cc(-c3ccc(Cl)cc3)nc2c1Cl	-1.3

Assay outcomes as filed in PubChem BioAssay.
